Rows were chosen to be rich in hits. Some 7.8% of all compounds tested hit in one or more screens of this group.
HCV inh = blocks hepatitis C virus; Huh7.5.1 HCVcc-Cre infection, luciferase reporter, 44 h; AID 651820; 340,000 compounds, 3.4% hits; Potency, µM (doses to about 41.8 µM), for inactives: top-dose activity change, negative = inhibition, hits mostly inhibitors; active = well fitted inhibition curve with a large enough effect; inconclusive = small, poorly fitted or top-dose-only effect, or another doubt; inactive = no such curve, though single readings can be large or run the other way; also: potency is read from the fitted curve at half-maximal effect
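Reporter virus HCVcc-Cre (~0.5 moi) infects cells exposed to compound; seeding density 1,000 cells/well with 4 h settling beforehand. Luminescence, 15 sec read, taken 44 h post-infection following a 15 min RT substrate incubation.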
Vaccinia Venus = vaccinia inhibition (Venus reporter); Vaccinia virus Venus reporter expression, fluorescence; Potency, µM (doses to about 36.5 µM), without a hit: top-dose activity change, negative = inhibition, hits mostly inhibitors; 330,000 compounds, 0.46% hits; calls by dose curve; tested in A549 cells; also: potency is read from the fitted curve at half-maximal effect; nearly all actives have a fitted effect of over 30% in size
HCMV inh = human cytomegalovirus inhibition; AID 1259415; activity change, negative = inhibition, % at 57.5 µM; 410,000 compounds, 4.5% hits; HFF cells, HCMV-luciferase reporter, 72 h; hits give low values; in the data active = activity change below about -60%; inconclusive = no clear call, values can overlap the other calls; inactive = above about -39%
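Cell-based, HFFs, 1000 cells/well, 16 h 37C; cpds in DMSO + HCMV-luc, MOI 1 PFU/cell; 72 h 37C; OneGlo luminescence after 5 min RT; norm. to buffer vs Salinomycin 10uM.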
Lassa entry inh = inhibitors of Lassa virus binding or cell entry; Lassa virus pseudotype entry inhibition, cell reporter; Potency, µM (titrated, usually from 37.9 µM), inactives show at the highest dose activity change, negative = inhibition, hits mostly inhibitors; 300,000 compounds, 1.2% hits; AID 540256; calls by dose curve; tested in HEK293 cells; also: potency is read from the fitted curve at half-maximal effect; nearly all actives have a fitted effect of over 50% in size
Marburg entry inh = blocks Marburg virus binding to or entry into cells. AID 540276. Potency, µM (titrated, usually from 37.8 µM), for inactives: at the top dose activity change, negative = inhibition, actives largely listed as inhibitors. 300,000 compounds, 1.8% hits. Marburg virus pseudotyped entry inhibition, cell reporter; calls by dose curve; tested in HEK293 cells; also: potency is read from the fitted curve at half-maximal effect
VACV mCherry inh = inhibitors of vaccinia virus infection (mCherry reporter signal); Potency, µM (highest dose often 36.5 µM), for the others: at the highest dose activity change, negative = inhibition, usual class: inhibitors; AID 720579; 310,000 compounds, 0.63% hits; Vaccinia virus mCherry reporter infection, fluorescence; calls by dose curve; tested in A549 cells; also: potency is read from the fitted curve at half-maximal effect; nearly all actives have a fitted effect of over 35% in size
* marks the source's active call; other numbers are inactive results; i = inactive; ? = inconclusive; · = no result shown; ! = not confirmed by another sample; [ ] = remark or other dose. % is scaled to controls: 0 for no effect and ±100 for the full control effect.

SMILES	HCV inh	Vaccinia Venus	HCMV inh	Lassa entry inh	Marburg entry inh	VACV mCherry inh
COc1ccccc1CN(Cc1c(Cl)cccc1Cl)S(=O)(=O)c1ccc(Br)cc1	·	-11%	-12	9%[46.1 µM]	·	-10%
CCOC(=O)c1c(C)oc2cc(Cl)c(O)c(CN(C)C)c12	?	-7%	-14	13%	-10%[46.1 µM]	-25%
CNCCC[C@]12CC[C@H](C3=C1CCCC3)C1CCCCC12 (stereo not given in full)	·	·	·	·	4.6µM*	·
CCC[C@H](CN[C@@H](CNC)[C@H](C)CC)NCCc1cc(C(F)(F)F)cc(C(F)(F)F)c1	?	20µM*	-78*	·	·	?
O=C(N/N=C/c1cc(Br)c(O)c(Br)c1O)c1ccc2c(c1)OCCO2	?	?	-82*	?	-28%[46.1 µM]	?
COc1ccc2c(c1)c1c(c(=O)n(Cc3ccccc3)c(=O)n1CC(=O)Nc1ccccc1F)n2C	·	-1%	16	3%[46.1 µM]	·	4%
C/C(=N\O)c1sc(-c2ccccc2)nc1C	10%	-11%	103	·	·	0%
COc1ccc2c(c1)OC[C@H]1[C@@H]2N2C(=O)[C@@H](C)NC(=O)[C@@]2(C)[C@H]1c1ccccc1	-1%	-4%	-15	·	·	i
CCOc1ccccc1NC(=O)C(c1ccccc1)N1Cc2ccccc2C1=O (stereo not given)	·	-6%	-12	-12%[46.1 µM]	·	i
COc1cc(-c2nc(-c3ccccc3)c(-c3cccs3)[nH]2)cc(OC)c1OC	22µM*	·	21	-35%	?	·
CCOC(=O)c1cnc(-n2nc(C)cc2C)nc1Nc1ccc(C)cc1	5%	-4%	26	11%	?	-17%
CC(C)N1CCC2(CC1)N=C(c1ccc3c(c1)OCO3)CC(c1cc(Cl)ccc1O)N2 (stereo not given)	?	-29%	-81*	?	-28%	·
O=C(Nc1ccccc1)[C@@H]1CCCN1S(=O)(=O)c1ccc(Cl)cc1	-1%	-1%	-29	16%	-15%	i
O=C1c2ccccc2NC(c2ccc(Br)s2)N1O (stereo not given)	?	·	-75*	·	·	·
CN(C(=O)CCN1C(=O)/C(=C/c2ccc(F)cc2)SC1=S)C1CCS(=O)(=O)C1 (stereo not given)	·	11µM*	14	·	·	?
CC[C@H](C)[C@@H](C(=O)NCCCCCCCCCCC(=O)N1CCN(C(=O)OC(C)(C)C)CC1)n1cc(CCCCCNC(=O)OC(C)(C)C)nn1	?	?	-69*	·	·	?
CN(C)c1ccc(NC(=S)c2ccccn2)cc1	11%	-18%	-91*	0.89µM*	0.82µM*	-24%
COc1ccc(-c2coc3ncnc(N)c23)cc1	·	·	·	4%	·	·
Cc1ccc(C(=O)Nc2cccc([N+](=O)[O-])c2)cc1S(=O)(=O)Nc1ccc(C(=O)O)cc1	7%	0%	-20	1%	7%[46.1 µM]	-11%
CCOC(=O)c1[nH]c2ccc(OC)cc2c1NC(=S)N1CCN(c2cccc(C)c2C)CC1	10µM*	?	-12	?	2.2µM*	?
COC(=O)C(c1ccccc1)(c1cn(C)c2ccccc12)C(Nc1ccccc1)c1cccc(Br)c1 (stereo not given)	·	·	-14	·	·	·
O=C(COC(=O)c1cc(F)c(F)cc1Cl)NC1CCCCCC1	·	-3%	-12	·	·	i
Cn1c(CCN2CCOCC2)nc2cc(NC(=O)COc3ccc([N+](=O)[O-])cc3)ccc21	-4%	·	-30	·	·	·
CCCCOc1ccc(Br)cc1/C(C)=N/NC1=NCCN1	3.2µM*	6.3µM*	-100*	11µM*	10µM*	·
CN(C)c1ccc(-c2noc(-c3ccccc3O)n2)cc1	-1%	·	55	5.8µM*	?	·
SMILES	HCV inh	Vaccinia Venus	HCMV inh	Lassa entry inh	Marburg entry inh	VACV mCherry inh
COc1ccccc1C1CN(Cc2cccnc2)Cc2ccccc2O1 (stereo not given)	·	6%	·	·	·	-12%
COc1ccc(/C=C/C(=O)C2C(=O)C=C(C)OC2=O)cc1O (stereo not given)	-2%	13%	-77*	-3%	-21%	-14%
CCN(CC)c1ccc(/C=N/NC(=O)c2ccc3nc[nH]c3c2)c(O)c1	5µM*	?	·	?	?	11µM*
C[C@H](CO)NS(=O)(=O)c1cc(Cl)ccc1F	·	·	·	5%[46.1 µM]	·	·
CC1CCC(C(C)C)C(OC(=O)COC(=O)c2ccccc2N)C1 (stereo not given)	9%	-11%	-16	?	-4%	-5%
CC1CCCN(S(=O)(=O)c2ccc(N3CCCCS3(=O)=O)cc2)C1 (stereo not given)	·	-12%	1	5%[46.1 µM]	·	-12%
CCOC(=O)NC1CCc2cc(OC)c(OC)c(OC)c2-c2ccc(SC)c(=O)cc21 (stereo not given)	-16%	-36%	-72*	?	?	i
COC(=O)C[C@H]1C[C@@H]2c3cc(NS(=O)(=O)c4cccc(OC)c4)ccc3O[C@@H]2[C@@H](CO)O1	·	-12%	-22	·	·	-24%
CC(Oc1ccc(F)cc1)C(=O)Nc1cc(-c2ccc(F)c(F)c2)no1 (stereo not given)	·	-10%	-27	-8%[46.1 µM]	4%[46.1 µM]	-12%
CCc1ccc(C2CC(=O)N3CN(c4ccccc4)CSC3=C2C#N)cc1 (stereo not given)	1%	-13%	26	·	·	?
Cc1ccc(NC(=O)C2CCN(c3ncnc4sc(C)c(C)c34)CC2)cc1S(=O)(=O)N(C)C	10µM*	-19%	?	-17%	?	i
CN(C)CCCN(C(=O)c1ccc(S(=O)(=O)N(C)C2CCCCC2)cc1)c1nc2ccc(F)cc2s1	-11%	-19%	-3	?	?	i
CC(=O)Nc1ccc(SCC(=O)c2cc(C)n(-c3ccccc3F)c2C)cc1	?	-12%	-95*	?	6.5µM*	-17%
CCN(CC)CC(=O)N1c2ccccc2Sc2ccccc21	15%	·	1	·	·	·
COc1ccc(OC)c(NS(=O)(=O)c2ccc(-c3cc(C)no3)s2)c1	·	-29%	0	?	·	-26%
CCOC(=O)c1ccc(N2CCCCC2)c(NS(=O)(=O)c2ccc(C)cc2)c1	?	-5%[7.34 µM]	-86*	?	7.9µM*	?
CCCCCCN1C[C@H](O)[C@@H](n2cc(COC(=O)c3ccccc3)nn2)C[C@@H]1c1ccc(C)cc1	·	-17%	13	·	·	-15%
Nc1c(C(=O)NCc2ccco2)c2nc3ccccc3nc2n1CCc1ccccc1	?	·	-69*	?	-37%	·
COc1ccc(C(=O)C(CN2CCCC2)c2ccccc2)cc1 (stereo not given)	?	?	-95*	?	?	11µM*
COC(=O)c1ccc2c(c1)SC1=C(CCCC1=O)N2	?	128%	125	-15%	26%	-20%
CCOc1ccc2nc(NC(=O)CSC3=NCCS3)sc2c1	8.9µM*	?	-34	?	?	·
O=C(N/N=C/c1ccc([N+](=O)[O-])o1)c1cc(-c2cccc(Br)c2)nc2ccccc12	10µM*	-30%	-70*	?	?	-18%
O=C(CSCC(=O)N1CCN(c2ccccc2)CC1)Nc1nc(-c2ccc(Cl)s2)cs1	6.3µM*	?	-13	·	0%	?
